We go through 39 molecules from PubChem BioAssay (EPA / NIEHS).

Inconclusive results are not listed. A structure can be active in one record and inactive in another. Active and inactive are the calls of the source. Rule for the calls: active = hit-call score of the fitted dose curve at least 0.9, where 1 is the maximum; inconclusive = response in the unintended direction; inactive = score below 0.9.

Read-out in the test: glucuronosyltransferase (UGT1A1), UGT1A1 (gene 54658)
Put plainly: CLD_UGT1A1_48hr: CellzDirect (CLD) Gene Expression Assay for glucuronosyltransferase (UGT1A1) at 48 hours (AID 2283709).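 Note: actives increase expression relative to DMSO so potency refers to induction.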 As to the method: CLD_48hr is a cell-based, multiplexed-readout assay that uses hepatocyte, a human liver primary cell, with measurements taken at 48 hours after chemical dosing in a 96-well plate.CLD_UGT1A1_48hr is one of 16 assay component(s) measured or calculated from the CLD_48hr assay. It is designed to make measurements of mRNA induction, a form of inducible reporter, as detected with chemiluminescence signals by Quantitative Nuclease Protection Assay (qNPA) technology.Data from the assay component CLD_UGT1A1_48hr was analyzed at the endpoint, CLD_UGT1A1_48hr, in the positive analysis fitting direction relative to DMSO as the negative control and baseline of activity. Using a type of inducible reporter, gain-of-signal activity can be used to understand changes in the reporter gene as they relate to the gene UGT1A1. Furthermore, this assay endpoint can be referred to as a primary readout. To generalize the intended target to other relatable targets, this assay endpoint is annotated to the transferase intended target family, where subfamily is glucuronosyltransferase.
Human hepatocyte cultures were treated daily for two consecutive days with fresh dosing solutions containing appropriate concentrations of the 320 ToxCast chemicals (chemical identities were blinded to CellzDirect and other ToxCast collaborators), vehicle control (0.2% DMSO), and positive control inducers as summarized in Table 1. Due to the large number of treatment groups and chemicals examined, the ToxCast chemicals were divided into two groups (spanning two independent cultures of hepatocytes from separate donor preparations (Hu778: ToxCast plates 1 and 2; Hu776: ToxCast plates 3 and 4). Each preparation of human hepatocyte cultures was treated with respective vehicle control, medium only control, set of six positive controls/reference chemicals for the five hepatic receptor pathways, and a subset of eight of the ToxCast chemicals (indoxacarb, pyrithiobac-sodium, norflurazon, cyhalofop-butyl, methomyl, thiram, acetochlor, and propiconazole). These replicate data, coupled with internal replicates designed within the blinded ToxCast chemical library, provided additional data to evaluate interindividual differences between hepatocyte preparations and their potential impact on chemical profiles.Cell morphology and integrity were evaluated using phase-contrast microscopy as an indicator of hepatocyte cell health (Tyson & Green, 1987). Cultures for each treatment group (i.e., media, vehicle [0.2% DMSO], positive control inducers [multiple concentrations], and the ToxCast chemicals [multiple concentrations]) were observed and cell morphology was assessed relative to vehicle control cultures at each harvest time point (0, 6, 24, or 48 h). […] Images were evaluated at the conclusion of the study to assess changes in cell integrity and account for the effects of chemical exposure on uncharacteristic changes in concentration-dependent gene expression profiles. The results from these determinations of apparent cytotoxicity were annotated (yes/no) alongside the corresponding qNPA data for reference.At the conclusion of each treatment period, hepatocyte cultures (96-well) were washed with 1 volume of HBSS, lysed by addition of 25 ul ArrayPlate lysis buffer (HTG, Tucson, AZ), and 70 ul/well of Denaturation Oil, denatured by incubation at 95C for 10 min, and frozen at approximately -70C until analysis by nuclease protection assay (qNPA) (Roberts et al., 2007). For qNPA analysis, cell lysates were thawed at 50C for approximately 30 min, qNPA probes were added, and samples were incubated at 95C for 10 min to begin the detection process by denaturing the target RNA, dissociating the duplexes and secondary structure hybridization. At the conclusion of the hybridization period, S1 nuclease reagent was added to each sample to digest all nonprotected nucleotides at 50C for 60-90 min. […]
Turning to `COc1nc(NC(C)C)nc(NC(C)C)n1`, the call was inactive. Consider `C=CC1(C)OC(=O)N(c2cc(Cl)cc(Cl)c2)C1=O` (stereo not given), for which the molecule was classed as inactive. On the same count and under the same terms, as for `CC(Oc1ccc(Cl)cc1Cl)C(=O)O` (stereo not given), the entry is “inactive”.

For the molecule `COC(=O)c1ccccc1C(=O)OC`, the result was inactive. For `N#Cc1nn(-c2c(Cl)cc(C(F)(F)F)cc2Cl)c(N)c1S(=O)C(F)(F)F` (stereo not given), the outcome was inactive. Still for that read-out and setting: the value for `O=C(O)c1nc(Cl)ccc1Cl` was “inactive”; that for `CCOC(=O)C(Cl)Cc1cc(-n2nc(C)n(C(F)F)c2=O)c(F)cc1Cl` (stereo not given) was “inactive”. In the case of `CNC(=S)S`, the molecule was classed as inactive. Regarding `CC(C)Oc1cc(-n2nc(C(C)(C)C)oc2=O)c(Cl)cc1Cl`, the call was inactive. The same measure, in the same setting: the value for `Cc1c(F)c(F)c(COC(=O)C2C(/C=C(\Cl)C(F)(F)F)C2(C)C)c(F)c1F` (stereo not given) was “inactive”.

On to `N#Cc1cc(Br)c(O)c(Br)c1`, for which the call was inactive. By AC50 is commonly meant the midpoint of the concentration-response curve, whichever way the signal moves. In the case of `COC(=O)C(C)Oc1ccc(Oc2ccc(Cl)cc2Cl)cc1` (stereo not given), the outcome was inactive and the half-maximal activity concentration (AC50) is 20 µM (active). As for `CS/C(C)=N/OC(=O)N(C)SN(C)C(=O)O/N=C(\C)SC`, the outcome was inactive. As for `CCCCNC(=O)n1c(NC(=O)OC)nc2ccccc21`, the molecule was called inactive. As to `CC(C)C1(C)N=C(c2nc3ccccc3cc2C(=O)O)NC1=O` (stereo not given), the result was inactive. Turning to `Cc1cc(Cl)ccc1OCC(=O)O`, the molecule was classed as inactive. The same measure, in the same setting: the value for `CC1=C(C(=O)Nc2ccccc2)SCCO1` was “inactive”. Still for that read-out and setting: as for `CO/C=C(/C(=O)OC)c1ccccc1Oc1cc(Oc2ccccc2C#N)ncn1`, the entry is “inactive”; as for `CCCC1COC(Cn2cncn2)(c2ccc(Cl)cc2Cl)O1` (stereo not given), “inactive”. Take `CCNc1nc(Cl)nc(NC(C)C)n1`: the AC50 is 9.63 µM (active). The same measure, in the same setting: as for `O=C(Nc1ccccc1)Nc1ccnc(Cl)c1`, the figure is 6.7 µM (active). `CC1COC(Cn2cncn2)(c2ccc(Oc3ccc(Cl)cc3)cc2Cl)O1` (stereo not given): the result was inactive. As to `CON(C)C(=O)Nc1ccc(Cl)c(Cl)c1`, the result was inactive. On the same count and under the same terms, the value for `Fc1ccc(Oc2ccnc3cc(Cl)cc(Cl)c23)cc1` was “inactive”. Regarding `C=CCC1=C(C)C(OC(=O)C2C(C=C(C)C)C2(C)C)CC1=O` (stereo not given), the AC50 is 11.1 µM (active). For `CCCCOC(=O)c1ccccc1C(=O)OCCCC`, the result was inactive. Take `C=CCC1=C(C)[C@@H](OC(=O)[C@@H]2[C@@H](C=C(C)C)C2(C)C)CC1=O`: the AC50 was 7.38 µM (active).

For `COc1nc(C)nc(NC(=O)NS(=O)(=O)c2ccccc2Cl)n1`, the outcome was inactive. As to `CCCCC(CC)COC(=O)c1ccccc1C(=O)OCC(CC)CCCC` (stereo not given), the result was inactive. The same measure, in the same setting: as for `CCOP(=S)(OCC)SCn1c(=O)oc2cc(Cl)ccc21`, the entry is “inactive”. The same measure, in the same setting: the value for `N#CC(CCc1ccc(Cl)cc1)(Cn1cncn1)c1ccccc1` (stereo not given) was “inactive”. Take `CCOc1cc(Oc2ccc(C(F)(F)F)cc2Cl)ccc1[N+](=O)[O-]`: the AC50 is 5.41 µM (active). With `CCNc1nc(Cl)nc(NCC)n1`, the outcome was inactive. Still for that read-out and setting: the value for `COP(=S)(OC)Oc1nc(Cl)c(Cl)cc1Cl` was “inactive”. Same read-out and setting: the value for `CCON=C(CC)C1=C(O)CC(c2c(C)cc(C)cc2C)CC1=O` (stereo not given) was “inactive”.

With `COc1ccc(C(c2ccc(OC)cc2)C(Cl)(Cl)Cl)cc1`, the half-maximal activity concentration (AC50) was 8.36 µM (active).

Consider `CCOC(=O)CC(SP(=S)(OC)OC)C(=O)OCC` (stereo not given), for which the result was inactive. Regarding `COC(=O)C=C(C)OP(=O)(OC)OC`, the call was inactive. Still for that read-out and setting: as for `Oc1ccccc1-c1ccccc1`, the entry is “inactive”.
